# Screening results: PubChem BioAssay, National Center for Advancing Translational Sciences (NCATS)
# Sampled rows, rich in hits. Any-hit rate of the full collection: about 21%.
# Shiga toxin inh – inhibitors of Shiga toxin in Vero cells | inhibition, % at 38.7 µM | 290,000 compounds, 9.2% hits | AID 2315 | Vero cells, Shiga toxin protein synthesis inhibition reporter; in the data active = inhibition mostly above about 28%, no sharp cut-off; inactive = mostly below about 43%; also: 0% is about no effect
# AMA1 RON2 block – inhibitors of Plasmodium falciparum AMA1-RON2 interaction; 360,000 compounds, 0.2% hits; AlphaScreen AMA1-biotinylated RON2 peptide binding; Potency, µM (titrated, usually from 58.2 µM), for the others: top-dose activity change, negative = inhibition, usual class: inhibitors;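 also: potency is read from the fitted curve at half-maximal effect; 0% = vehicle wells and -100% = peptide control; nearly all actives have a fitted effect of over 45% in size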
#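 AMA1 (3D7) with his tag at 25 nM final met compounds first, then biotinylated RON2 peptide at 25 nM; detection used donor plus acceptor beads, 10 µg/mL apiece, read by AlphaScreen after 30 min at room temperature.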
# CHX counter – affects cycloheximide protein synthesis inhibition readout, counter-screen. cell reporter, cycloheximide protein synthesis inhibition counterscreen. max response, %. 300,000 compounds, 12% hits. AID 2314; in the data active = max response mostly above about 13%, no sharp cut-off; inactive = mostly below about 14%; also: read at 38.3 µM for the half of the compounds with a filed dose; 0% is about no effect
# Pf growth 96h – P. falciparum growth inhibition at 96 hour, primary screen for plastid delayed-death inhibitors. P. falciparum luciferase reporter growth, 96 h. Potency, µM (titrated, usually from 28.7 µM), without a hit: at the top dose activity change, negative = inhibition, hits mostly inhibitors. 320,000 compounds, 6.9% hits. AID 504834; also: potency is read from the fitted curve at half-maximal effect; % is scaled to controls: 0 for no effect and ±100 for the full control effect
#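 P. falciparum expressing integrated firefly luciferase grown in erythrocytes (2% hematocrit, 0.05% parasitemia final) with compounds for 96 hours at 37 C, 5% CO2. Growth inhibition read as loss of luminescence after adding luciferase detection reagent.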
# Pf growth 48h – inhibits P. falciparum growth in the first generation, 48 h. P. falciparum luciferase growth in erythrocytes, 48 h. Potency, µM (highest dose often 28.7 µM), for the others: at the highest dose activity change, negative = inhibition, actives largely listed as inhibitors. 310,000 compounds, 5.9% hits. AID 504832; also: potency is read from the fitted curve at half-maximal effect; % is scaled to controls: 0 for no effect and ±100 for the full control effect
#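 Compounds are pin-transferred into medium, infected erythrocytes (2% hematocrit, 0.1% parasitemia final) are added, and plates sit one parasite generation at 37 C in 5% CO2. Detection reagent is then added and luminescence measured.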
# HCV inh – HCV inhibition. Huh7.5.1 HCVcc-Cre infection, luciferase reporter, 44 h. Potency, µM (series often up to 41.8 µM), without a hit: top-dose activity change, negative = inhibition, usual class: inhibitors. 340,000 compounds, 3.4% hits; also: potency is read from the fitted curve at half-maximal effect; % is scaled to controls: 0 for no effect and ±100 for the full control effect
#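 Whole-lifecycle infectious HCVcc-Cre system; cells 1,000/well, compound then virus (~0.5 moi) added 4 h after plating, 44 h culture. Luciferase read 15 sec following 15 min substrate incubation, room temp.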
# * marks the source's active call; other numbers are inactive results; ? = inconclusive; . = not tested or not shown; + = active, no number; [ ] = another dose, or the depositor's remark. Unless noted, calls follow the shape of the dose curve; as a rule, active = well fitted curve in the direction sought with a large enough effect; inconclusive = small, poorly fitted or top-dose-only effect, or another doubt; inactive = no such curve, though single readings can be large; an effect the other way counts as inactive or inconclusive.
SMILES,Shiga toxin inh,AMA1 RON2 block,CHX counter,Pf growth 96h,Pf growth 48h,HCV inh
Nc1c(-c2cccs2)cnn1-c1nc(-c2ccc(Cl)cc2Cl)cs1,15,5%,-2,?,0%,?
O=C(OC[C@@H]1O[C@@](O)(COC(=O)c2cccnc2)[C@H](OC(=O)c2cccnc2)[C@H]1OC(=O)c1cccnc1)c1cccnc1,-3,.,11,?,-20%,.
CCc1ccc(-c2csc(NC(=O)COC(=O)CCc3nc4ccccc4s3)n2)cc1,53*,.,48*,435%,176%,1%
CCC(=O)N[C@H]1C=C[C@H](CC(=O)OC)O[C@@H]1CO,.,5%,.,.,.,.
COc1cccc(C2=CC(=O)CC(C)(C)C2)c1OC,.,4%,.,35%,22%,12%
Cn1c(CCCNC(=O)c2ccco2)nc2ccccc21,.,16%,.,.,.,19%
C=CCN(C(=O)c1csnn1)C(C(=O)NC1CCCC1)c1ccccc1F (stereo unspecified),-4,1%,-4,37%,7%,-5%
CCc1ccc(NC2=NCC(=O)N2Cc2ccc3c(c2)OCO3)cc1,-3,-10%,-2,9.3µM*,0%,1%
CCOC(=O)C1CCN(S(=O)(=O)c2ccc(Cl)s2)CC1,38,-1%,1,?,6%,1%
O=C(CSc1ncnc2c1nnn2Cc1ccccc1F)NCC1CCCO1 (stereo unspecified),-8,9%,-2,?,15µM*,2%
Cc1ccccc1C(=O)NC(=S)Nc1sc2c(c1C#N)CCC(C)C2 (stereo unspecified),28,23%,-3,14%,54%,14%
CC(=O)c1ccc(NC(=O)C2C3CCC(C3)C2C(=O)O)cc1 (stereo unspecified),35,-6%,8,13µM*,-5%,10%
Cc1ccc(-n2ncc3c(N4CCC(C(N)=O)CC4)ncnc32)c(C)c1,-7,32%,1,.,4%,14%
COc1ccc(-c2noc(CNC(=O)c3ccoc3C)n2)cc1,-3,17%,3,-26%,11%,?
CN(CC(=O)Nc1ccc(Cl)c(Cl)c1)C(=O)CC1OC(=O)c2ccccc21 (stereo unspecified),.,9%,.,-7%,0%,7%
Cc1ccc(-c2nc(Nc3ccc(O)cc3)c3ccccc3n2)cc1,56,3%,14*,-1%,.,7.1µM*
Nc1ccc(Cl)c(NC(=O)c2cccs2)c1,+,-5%,16*,?,45%,-4%
CCS(=O)(=O)c1ccc2oc(Nc3ccc(OC)cc3)nc2c1,38,-18%,22,69%,65%,11%
CCSC[C@H](NC(=O)[C@H](C)N)C(=O)N[C@@H](CC(=O)O)C(=O)N[C@H](C(=O)N[C@@H](C)C(=O)N[C@H](C(=O)N[C@@H](CSCC)C(=O)N[C@H](C(=O)N[C@H](C(=O)N[C@@H](Cc1cnc[nH]1)C(=O)N[C@@H](CCCNC(=N)N)C(=O)N[C@@H](CC(C)C)C(=O)N[C@@H](C)C(=O)NCC(=O)N[C@@H](CC(C)C)C(=O)N[C@@H](CC(C)C)C(=O)N[C@@H](CO)C(=O)N[C@@H](CCCNC(=N)N)C(=O)N[C@@H](CO)C(=O)NCC(=O)NCC(=O)N[C@H](C(=O)N[C@H](C(=O)N[C@@H](CCCCN)C(=O)N[C@@H](CC(N)=O)C(=O)N[C@@H](CC(N)=O)C(=O)N[C@@H](Cc1ccccc1)C(=O)N[C@H](C(=O)N1CCC[C@H]1C(=O)N[C@H](C(=O)N[C@@H](CC(N)=O)C(=O)N[C@H](C(=O)NCC(=O)N[C@@H](CO)C(=O)N[C@@H](CCCCN)C(=O)N[C@@H](C)C(=O)N[C@@H](Cc1ccccc1)C(N)=O)C(C)C)[C@@H](C)O)C(C)C)C(C)C)C(C)C)[C@@H](C)O)C(C)C)[C@@H](C)O)[C@@H](C)O,-4,.,5,.,.,.
O=C1OC(c2ccccc2)=N/C1=C\C=C\c1ccco1,-8,-13%,2,19%,13%,-8%
C/C(=N\NC(=O)C1CCCC1)c1ccc(Cl)cc1,52*,-9%,41*,19%,35%,13%
COC1(C)CC(c2ccccc2)c2c(c3ccccc3oc2=O)O1 (stereo unspecified),-4,.,11,.,.,.
CCOc1ccc(-c2nc(-c3cccnc3)no2)cc1,23*,-8%,31*,156%,173%,-8%
O=C(CNC(=O)c1ccc(Cl)cc1Cl)OCc1cn2cc(Br)ccc2n1,.,-9%,.,.,.,9%
CC[C@H](C)[C@H](NC(=O)[C@H](CC(C)C)NC(=O)[C@@H](N)CO)C(=O)NCC(=O)N[C@@H](CCCN=C(N)N)C(=O)N[C@@H](CC(C)C)C(=O)O,-6,.,-7,.,.,.
SMILES,Shiga toxin inh,AMA1 RON2 block,CHX counter,Pf growth 96h,Pf growth 48h,HCV inh
c1ccc(-c2cn3c(n2)CCC3)cc1,5,1%,7,-7%,.,3%
CCc1ccc(C(=O)NC2CCCCC2)s1,67*,-1%,53*,.,254%,.
COc1ccc(NC(=O)c2ccncc2)cc1S(=O)(=O)N1CCCCC1,.,9%,.,.,.,.
O=C(C1CCN(Cc2nc(-c3ccc(Cl)cc3)no2)CC1)N1CCOCC1,93,-10%,0,0%,26%,-12%
CC1=NNC(=O)/C1=C\c1cn(-c2ccccc2)nc1-c1ccccc1,-25,-4%,-9,-9%,?,11µM*
COc1cccc(C(=O)Nc2ccc(Oc3cccc(C(F)(F)F)c3)nc2)c1,-4,5%,1,?,9.3µM*,7.1µM*
O=[N+]([O-])c1ccc(-c2nc3ccc([N+](=O)[O-])cc3[nH]2)cc1,96,-12%,40*,?,?,?
C/C(N)=C(/C#N)C(=O)COC(=O)[C@@H](NC(=O)c1ccccc1Cl)C(C)C,-5,8%,-3,0%,-4%,8%
O=C(c1ccc2c(=O)n(Cc3ccc(Cl)cc3)c(=S)[nH]c2c1)N1CCOCC1,23*,92%,26*,23%,12%,-5%
O=C(CCNC(=O)c1ccccc1Cl)Nc1ccc2c(c1)OCCO2,.,6%,.,.,.,.
Cc1cc(/C=C2/NC(=S)NC2=O)c(C)n1-c1cccnc1,51*,-5%,37*,7%,23%,-3%
COc1ccc(C(=O)CN2Cc3ccccc3C2=N)cc1,88*,-1%,30*,280%,73%,-9%
CC(=O)Nc1ccc(NC(=O)C2C3CCC(C3)C2C(=O)O)cc1 (stereo unspecified),14,-10%,-3,22%,-7%,7%
COC(=O)c1c(NC(=O)c2cccc(S(=O)(=O)N3CCN(C)CC3)c2)sc(C)c1C,.,0%,.,12µM*,?,?
O=C(CCC1CCCN(C(=O)c2ccccc2Cl)C1)N1CCN(c2ccccn2)CC1 (stereo unspecified),-6,6%,-1,-8%,?,?
O=S(=O)(NC[C@@H]1CCC[C@H](CNS(=O)(=O)c2c(F)cccc2F)C1)c1ccc2c(c1)OCCO2,.,.,.,?,8.3µM*,.
COc1cc(OC)cc(-c2c(-c3cccs3)c3cc(-c4ccn[nH]4)ccc3n2C)c1,.,-13%,.,?,4.7µM*,?
CN(C(=O)COC(=O)/C=C/c1ccc(F)cc1)c1c(N)n(Cc2ccccc2)c(=O)[nH]c1=O,.,-1%,.,7%,7%,-16%
COc1cccc(N2CCN(C(=O)C3CCN(C(=O)Nc4ccccc4)CC3)CC2)c1,.,7%,.,.,.,.
COc1ccc(CCNC2=NCCS2)cc1OC,32*,-17%,41*,0%,-100%,4%
CC(C)(C)OC(=O)N1CCC[C@H]1c1nnc(SCc2ccccc2)o1,5,-19%,5,12µM*,?,26%
Cc1ccc(C2=CSC3=NCCN23)c(C)c1,-19,-5%,-1,?,?,-13%
